Source: PubChem BioAssay (Broad Institute)
This is one part of a sample in which hits are shown more often than they occur.
T cruzi growth-1: blocks T. cruzi growth in NIH3T3 culture; T. cruzi beta-gal in NIH3T3, GalScreen luminescence, 90 h; inhibition, % at 8.34 µM; 5.9% of 77,000 active;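 active means mean inhibition above about 93%, with at least 55% of replicates each passing it, limit read from the data, passing the limit was not always enough; inconclusive means only one of those two conditions holds; inactive means neither condition holds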
C diff HTS: blocks growth of Clostridium difficile. 0.25% of 86,000 active. AID 1259249. growth activity, negative = inhibition, % at 16 µg/mL (by protocol). Clostridium difficile clinical isolate growth, OD600, 24 h; hits give low values;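 active means mean growth activity at or below -80% and every replicate also at or below -80%; inconclusive means mean at or below -80% but some replicate above -80%; inactive means mean growth activity above -80%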;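 further: 0% = DMSO wells and -100% = levofloxacin 16 µg/mL wells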
T cruzi growth-2: blocks T. cruzi growth in NIH3T3 host cells; shares compounds with T cruzi growth-1; T. cruzi beta-gal in NIH3T3, GalScreen luminescence, 90 h; inhibition, % at 8.35 µM; 72% of 5,600 active; AID 651739;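 active means mean replicate inhibition above about 95% and at least 55% of replicates individually reaching it, limit read from the data; inconclusive means only one of the two criteria is met; inactive means neither criterion is met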
T cruzi growth-3: Trypanosoma cruzi proliferation inhibition. shares compounds with T cruzi growth-1. T. cruzi beta-gal in NIH3T3, GalScreen luminescence, 90 h. inhibition, % at 2.09 µM. 21% of 5,600 active. AID 651740;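 active means mean inhibition above about 95%, with at least 55% of replicates also reaching it, limit read from the data; inconclusive means meets just one of the two conditions; inactive means meets neither condition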;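 further: plate controls were neutral control median for no effect and positive control median for full effect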
3T3 cytotox: cytotoxicity in mouse NIH/3T3 fibroblasts; shares compounds with T cruzi growth-1; NIH/3T3 viability, CellTiter-Glo ATP luminescence, 90 h; cytotoxicity (signal decrease), % at 8.35 µM; 14% of 5,600 active; AID 651742;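 active means mean signal decrease across replicates above about 35% based on untreated-well scatter, with enough replicates individually passing, limit read from the data; inconclusive means no rule stated though some were filed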;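 further: 0% = median of neutral control wells and 100% = median of positive control wells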
NIH3T3 tox 2: NIH/3T3 (mouse) viability loss. shares compounds with T cruzi growth-1. NIH/3T3 viability, CellTiter-Glo ATP luminescence, 90 h. inhibition, % at 24.9 µM. 56% of 5,600 active. AID 651744;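 active means mean loss of cell viability signal at or above a set limit, and enough replicates individually reaching it; inconclusive means meets only the mean limit or only the replicate share; inactive means meets neither condition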;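 further: 0% = median of neutral control wells and 100% = median of positive control wells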
Starred values were filed as active, the others as inactive; ? = inconclusive; . = not tested or not shown.

SMILES	T cruzi growth-1	C diff HTS	T cruzi growth-2	T cruzi growth-3	3T3 cytotox	NIH3T3 tox 2
C[C@@H]1CN([C@H](C)CO)C(=O)Cc2cc(NC(=O)c3ccncc3)ccc2O[C@@H]1CN(C)Cc1ccc(Cl)c(Cl)c1	18.7	-3.7	.	.	.	.
C/C=C/c1ccc([C@@H]2[C@@H](C#N)N(c3ncc(CC)s3)[C@H]2CO)cc1	101.8*	16.1	95.9*	16.8	1.6	52.8*
O=C(NC1CCCC1)N1CCCCN2[C@@H](CO)[C@@H](c3ccc(-c4ccccc4)cc3)[C@@H]2C1	?	32.2	98.4*	57.0	13.0	102.8*
C[C@H]1CN([C@@H](C)CO)C(=O)c2ccccc2-c2ccccc2CO[C@@H]1CN(C)S(=O)(=O)c1ccc([N+](=O)[O-])cc1	.	0.9	.	.	.	.
Cc1ccc(S(=O)(=O)Nc2ccc3c(c2)C(=O)N([C@H](C)CO)C[C@@H](C)[C@@H](CN(C)Cc2ccncc2)OCCCC[C@@H](C)O3)cc1	60.4	.	.	.	.	.
C[C@@H]1CCCCO[C@@H](CN(C)Cc2ccc(Cl)c(Cl)c2)[C@H](C)CN([C@H](C)CO)C(=O)c2cc(NC(=O)Nc3ccccc3)ccc2O1	72.9	15.5	.	.	.	.
C[C@@H]1CCCCO[C@H](CN(C)C(=O)Nc2ccc(C(F)(F)F)cc2)[C@H](C)CN([C@@H](C)CO)C(=O)c2cc(NC(=O)CCC(F)(F)F)ccc2O1	101.4	4.0	.	.	.	.
CC(=O)N(C)C[C@@H]1Oc2cc(C#CCC3CCCC3)ccc2S(=O)(=O)N([C@@H](C)CO)C[C@H]1C	37.9	-13.2	.	.	.	.
CC(C)C#Cc1ccc([C@@H]2[C@@H](CO)N3CCCCN(S(=O)(=O)Cc4ccccc4)C[C@@H]23)cc1	101.1*	7.6	105.0*	83.5	37.1*	104.3*
Cn1cnc(S(=O)(=O)N2CC[C@@H]3[C@H]2c2cc(-c4cccc(F)c4)ccc2N[C@@H]3CO)c1	?	-13.5	100.7*	42.2	3.4	4.1
CN1CCN(C(=O)C[C@H]2C[C@H]3c4cc(NS(=O)(=O)c5ccc(F)cc5)ccc4O[C@H]3[C@@H](CO)O2)CC1	-86.4	0.4	.	.	.	.
COc1cccc(-c2ccc3c(c2)O[C@H](CN(C)C(=O)C2CC2)[C@@H](C)CN([C@@H](C)CO)S3(=O)=O)c1	81.1	.	.	.	.	.
C[C@@H]1CCCCO[C@H](CN(C)Cc2ccc3c(c2)OCO3)[C@@H](C)CN([C@H](C)CO)C(=O)c2cc(NC(=O)Nc3cccc4ccccc34)ccc2O1	90.8	.	.	.	.	.
CCc1csc(N2[C@H](C#N)[C@H](c3ccc(C4=CCCC4)cc3)[C@@H]2CO)n1	101.6*	1.1	106.9*	112.5*	12.1	36.2*
COc1cccc(CNC(=O)c2cc3c(c(-c4cccc(-c5cccc(C#N)c5)c4)n2)[C@H](CCO)N([S@@](=O)C(C)(C)C)C3)c1	73.8	.	.	.	.	.
C[C@H]1CN([C@@H](C)CO)C(=O)c2cc(NC(=O)Cn3cnnn3)ccc2O[C@H]1CN(C)S(=O)(=O)c1cn(C)cn1	-4.7	.	.	.	.	.
CCCNC(=O)N(C)C[C@H]1Oc2ncc(/C=C/c3ccccc3)cc2C(=O)N([C@H](C)CO)C[C@@H]1C	93.3	1.8	.	.	.	.
C[C@H](CO)N1C[C@H](C)[C@@H](CN(C)C(=O)Nc2ccccc2)OCCCC[C@H](C)Oc2ccc(NC(=O)Nc3ccccc3)cc2C1=O	101.9*	-2.8	106.6*	7.9	23.1	5.1
COc1ccc(NC(=O)Nc2ccc3c(c2)C(=O)N([C@H](C)CO)C[C@@H](C)[C@H](CN(C)S(=O)(=O)c2ccc(Cl)cc2)OCCCC[C@H](C)O3)cc1	104.4*	4.8	109.8*	102.4*	-14.7	-22.2
CC(C)CC#Cc1ccc([C@H]2[C@@H](CO)N3CCCCN(S(=O)(=O)c4ccc(F)cc4)C[C@H]23)cc1	63.1	-4.0	.	.	.	.
